The source made the active and inactive calls.
Tests used:
[1] = E. coli DRC41 culture turbidity changes, primary screen, E. coli filamentation inducer project, strain DRC41, OD650, 48 h (AID 1152);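 also: E. coli MC1000 strain DRC41 lacking acrAB efflux pump and sulA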; settings: E. coli DRC41 (acrAB sulA), higher = more signal, called active from +8 up or from −8 down
[2] = small-molecule binders of probe aLefty1, primary screen, biochemical, small-molecule microarray, 635/667 nm fluorescence (AID 1153); settings: higher = more signal;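 also: score merges spot fluorescence with signal-to-noise ratio from the scanned slide images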
[3] = PSAC antagonists in infected red cells, primary screen, cell-based, P. falciparum Indochina, OD700, 1 h (AID 1154); settings: P. falciparum Indochina infected RBC osmotic lysis, higher = more signal, called active from +8 up or from −8 down
[4] = PSAC antagonists in infected red cells, primary screen, cell-based, P. falciparum Indochina, OD700, 2 h (AID 1155);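 also: lysis reports solute entry through the parasite surface anion channel PSAC; channel blockers reduce lysis of infected cells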; settings: P. falciparum Indochina infected erythrocytes, osmotic lysis OD700; higher = more signal, called active from +8 up or from −8 down
[5] = osmotic lysis modulators in infected erythrocytes, primary screen, PSAC antagonist project, cell-based, P. falciparum Indochina, OD700, 3 h (AID 1156); settings: higher = more signal, called active from +8 up or from −8 down
[6] = PSAC antagonists in infected red cells, primary screen, cell-based, P. falciparum Indochina, OD700, 18 h (AID 1157); settings: P. falciparum Indochina infected erythrocytes, osmotic lysis OD700, 18 h; higher = more signal, called active from +8 up or from −8 down
[7] = modulators of S6 phosphorylation in cells, primary screen, cell-based, A549, cytoblot, luminescence, serum-stimulated (AID 1158); settings: A549 phospho-S6 cytoblot, 5 h, higher = more signal;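 also: serum-stimulated A549 lung adenocarcinoma cells; signal is phosphorylated S6 detected by cytoblot immunostaining with HRP secondary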
[8] = molecular target: NADPH oxidase 2 (Homo sapiens) (UniProt P04839); test: NOX2-dependent H2O2 signal modulators, primary screen, NOX inhibitor project, cell-based, HEK293-NOX2, PMA-stimulated, Amplex Red fluorescence (AID 1159); settings: 45 min, higher = more signal, called active from +8 up or from −8 down; also: test concentration not given here
Sequence of NADPH oxidase 2 (Homo sapiens) (P04839 whole entry, looked up): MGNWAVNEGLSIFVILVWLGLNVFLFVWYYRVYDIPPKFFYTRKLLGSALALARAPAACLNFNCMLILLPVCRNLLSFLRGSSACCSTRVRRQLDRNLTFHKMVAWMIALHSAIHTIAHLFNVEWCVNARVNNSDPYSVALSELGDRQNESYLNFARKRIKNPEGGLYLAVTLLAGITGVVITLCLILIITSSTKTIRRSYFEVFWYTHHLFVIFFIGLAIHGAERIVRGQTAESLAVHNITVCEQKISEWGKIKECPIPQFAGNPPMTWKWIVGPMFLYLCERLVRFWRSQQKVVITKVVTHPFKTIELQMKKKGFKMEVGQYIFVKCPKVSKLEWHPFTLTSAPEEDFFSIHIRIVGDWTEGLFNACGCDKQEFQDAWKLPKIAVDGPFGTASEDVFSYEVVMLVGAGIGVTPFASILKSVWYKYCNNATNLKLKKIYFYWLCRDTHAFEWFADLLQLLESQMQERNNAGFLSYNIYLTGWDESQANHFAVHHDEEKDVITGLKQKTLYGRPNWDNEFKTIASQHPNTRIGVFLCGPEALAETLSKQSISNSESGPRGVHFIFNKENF

[9] = molecular target: NADPH oxidase 4 (Homo sapiens) (UniProt Q9NPH5); test: NOX4-dependent H2O2 signal modulators, primary screen, NOX inhibitor project, cell-based, HEK293-NOX4, tetracycline-induced, Amplex Red fluorescence (AID 1160); settings: 45 min, higher = more signal, called active from +8 up or from −8 down
Sequence of NADPH oxidase 4 (Homo sapiens) (Q9NPH5 whole entry, looked up): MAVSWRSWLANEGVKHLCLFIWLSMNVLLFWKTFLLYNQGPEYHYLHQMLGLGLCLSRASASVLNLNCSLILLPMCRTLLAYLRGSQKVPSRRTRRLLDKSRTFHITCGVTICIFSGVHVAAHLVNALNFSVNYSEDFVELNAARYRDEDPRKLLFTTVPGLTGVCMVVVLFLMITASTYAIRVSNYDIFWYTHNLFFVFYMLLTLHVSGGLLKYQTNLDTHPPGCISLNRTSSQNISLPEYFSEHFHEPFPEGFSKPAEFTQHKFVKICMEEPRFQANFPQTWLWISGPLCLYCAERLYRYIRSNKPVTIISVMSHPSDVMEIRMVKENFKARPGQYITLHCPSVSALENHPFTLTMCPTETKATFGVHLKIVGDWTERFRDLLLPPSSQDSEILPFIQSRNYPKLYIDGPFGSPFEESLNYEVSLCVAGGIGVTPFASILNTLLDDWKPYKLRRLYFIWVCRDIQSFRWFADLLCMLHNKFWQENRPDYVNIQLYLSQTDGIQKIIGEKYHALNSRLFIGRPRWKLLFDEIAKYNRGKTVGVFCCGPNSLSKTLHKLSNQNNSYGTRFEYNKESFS

[10] = molecular target: NADPH oxidase 5 (Homo sapiens) (UniProt Q96PH1); test: NOX5-dependent H2O2 signal modulators, primary screen, NOX inhibitor project, cell-based, HEK293-NOX5, Amplex Red fluorescence (AID 1161); settings: HEK293-NOX5, ionomycin, 45 min, higher = more signal
Sequence of NADPH oxidase 5 (Homo sapiens) (Q96PH1 whole entry, looked up): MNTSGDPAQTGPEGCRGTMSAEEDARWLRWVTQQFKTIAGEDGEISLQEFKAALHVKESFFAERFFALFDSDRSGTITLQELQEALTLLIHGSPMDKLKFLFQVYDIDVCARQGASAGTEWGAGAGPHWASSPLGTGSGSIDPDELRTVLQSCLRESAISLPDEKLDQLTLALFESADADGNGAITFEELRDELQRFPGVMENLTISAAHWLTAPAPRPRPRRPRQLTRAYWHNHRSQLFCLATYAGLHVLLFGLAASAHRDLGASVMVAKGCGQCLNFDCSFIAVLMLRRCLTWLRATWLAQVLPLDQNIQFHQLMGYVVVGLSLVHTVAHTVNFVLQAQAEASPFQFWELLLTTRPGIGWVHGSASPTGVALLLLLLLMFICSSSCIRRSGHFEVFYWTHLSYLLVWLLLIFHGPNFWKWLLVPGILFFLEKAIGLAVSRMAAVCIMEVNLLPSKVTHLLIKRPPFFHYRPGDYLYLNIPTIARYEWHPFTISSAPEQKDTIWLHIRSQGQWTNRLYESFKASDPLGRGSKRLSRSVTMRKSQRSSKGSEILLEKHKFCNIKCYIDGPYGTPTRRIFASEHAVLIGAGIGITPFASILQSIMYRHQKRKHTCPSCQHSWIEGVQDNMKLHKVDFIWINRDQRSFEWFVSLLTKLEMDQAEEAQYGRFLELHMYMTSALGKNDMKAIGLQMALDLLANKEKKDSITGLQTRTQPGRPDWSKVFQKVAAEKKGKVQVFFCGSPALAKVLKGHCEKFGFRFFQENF

[11] = A549 cell viability effects, profiling panel, calcein-AM fluorescence, 48 h, basal (AID 1162); settings: higher = more signal; also: test concentration not given here
[12] = adipocyte viability effects, profiling panel, cell-based, 3T3-L1 adipocytes, calcein-AM fluorescence, 48 h, basal (AID 1163); settings: 3T3-L1 adipocytes viability, higher = more signal; also: test concentration not given here
[13] = HepG2 cell viability effects, profiling panel, calcein-AM fluorescence, 48 h, basal (AID 1164); settings: higher = more signal; also: test concentration not given here
[14] = MM1S cell viability effects, profiling panel, calcein-AM fluorescence, 48 h, basal (AID 1165); settings: higher = more signal;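 also: viability of MM1S multiple myeloma cells under basal unstimulated conditions; test concentration not given here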
[15] = basal RPMI8226 viability, no added stimulus, profiling panel, cell-based, calcein-AM fluorescence, 48 h, PK04 Diversity Set (AID 1166); settings: RPMI8226 myeloma viability, higher = more signal;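 also: cells grown under basal conditions without added stimulus; test concentration not given here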
[16] = basal HepG2 mitochondrial membrane potential changes, profiling panel, cell-based, JC-1 fluorescence, 24 h, 100 nL compound (AID 1167); settings: higher = more signal; also: test concentration not given here
[17] = basal 3T3-L1 adipocyte mitochondrial potential changes, profiling panel, cell-based, JC-1 fluorescence, 3T3-L1 adipocytes, 24 h, 100 nL compound (AID 1168); settings: JC-1 mitochondrial fluorescence, higher = more signal, called active from +8 up or from −8 down; also: test concentration not given here
[18] = basal RPMI8226 mitochondrial membrane potential changes, profiling panel, cell-based, JC-1 fluorescence, 24 h, 100 nL compound (AID 1169); settings: RPMI8226 myeloma, JC-1 mitochondrial potential fluorescence, higher = more signal; also: test concentration not given here
[19] = basal MM1S mitochondrial membrane potential changes, profiling panel, cell-based, JC-1 fluorescence, 24 h, 100 nL compound (AID 1170); settings: higher = more signal; also: test concentration not given here
[20] = A549 lung cancer cell viability effects, profiling panel, resazurin fluorescence, 24 h, PK04 Diversity Set (AID 1171); settings: higher = more signal, called active from +8 up or from −8 down; also: test concentration not given here

Compound	z-score [1]	composite z-score [2]	z-score [3]	z-score [4]	z-score [5]	z-score [6]	z-score [7]	z-score [8]	z-score [9]	z-score [10]	z-score [11]	z-score [12]	z-score [13]	z-score [14]	z-score [15]	z-score [16]	z-score [17]	z-score [18]	z-score [19]	z-score [20]
C=CCC(OC(C)=O)[C@@H]1[C@@H](N(Cc2ccc(-c3cccc(C(F)(F)F)c3)o2)C(=O)Cc2ccc(OC)cc2)c2cc(OCCCO)ccc2N1C(=O)c1ccc2ccccc2n1 (stereo not given in full)	-0.797 (inactive)	-0.0046	0.83 (inactive)	0.74 (inactive)	0.959 (inactive)	0.289 (inactive)	0.342	-0.236 (inactive)	-1.23 (inactive)	-1.45	-0.0093	0.341	0.279	-1.2	-2.3	2.12	0.253 (inactive)	-0.616	1.42	-1.25 (inactive)
COc1ccc(NN2C(C(O)c3ccc(OC)cc3)C=CC3C(=O)N(C4CCCCC4)C(=O)C32)cc1 (stereo not given)	-0.625 (inactive)	0.0768	9.1 (active)	1.69 (inactive)	0.722 (inactive)	0.63 (inactive)	-0.613	-1.34 (inactive)	-1.1 (inactive)	-2.54	-0.285	-1.29	1.24	0.764	-0.512	-0.126	0.0238 (inactive)	0.417	-1.44	0.965 (inactive)
COCCCNC(=O)[C@@H]1c2ccccc2C(=O)N(C2CCCCC2)[C@H]1c1ccc(CO)cc1	0.416 (inactive)	0.0839	0.794 (inactive)	-0.0928 (inactive)	0.65 (inactive)	-0.51 (inactive)	2.35	0.422 (inactive)	-1.61 (inactive)	-0.915	1.83	1.15	1.05	0.777	-0.559	2.49	-0.154 (inactive)	0.107	-1.17	1.19 (inactive)
CC(C)C[C@@H]1NC(=O)[C@@H]2C[C@H](C(=O)O)[C@H](c3ccc(O)cc3)N2C1=O	2.59 (inactive)	0.013	4.56 (inactive)	0.677 (inactive)	-0.641 (inactive)	0.179 (inactive)	1.09	0.304 (inactive)	0.398 (inactive)	-0.107	0.704	0.37	0.285	-1.32	0.126	0.962	-0.773 (inactive)	-0.49	0.3	1.64 (inactive)
CO[C@H]1O[C@H](CO)[C@@H](OC(=O)Nc2ccc3c(c2)OCO3)[C@@H]2OC(=O)[C@@H](Cc3ccccc3)C/C=C/C[C@H](Cc3ccccc3)C(=O)O[C@@H]12	0.239 (inactive)	0.12	2.93 (inactive)	0.825 (inactive)	0.0814 (inactive)	1.09 (inactive)	0.401	-0.895 (inactive)	-0.162 (inactive)	-1.47	1.9	-2.78	0.843	-0.69	-0.197	0.186	0.912 (inactive)	-0.469	-0.897	-1.64 (inactive)
CC(=O)c1ccc(C(O)C2C=CC3C(=O)N(C)C(=O)C3N2NC(=O)OC(C)(C)C)cc1 (stereo not given)	-1.33 (inactive)	0.186	1.24 (inactive)	0.957 (inactive)	0.0395 (inactive)	0.95 (inactive)	-1.51	-0.455 (inactive)	-1.57 (inactive)	-1.01	-1.02	-0.701	-0.831	-0.682	-0.193	-1.29	-0.82 (inactive)	-0.539	0.485	-0.659 (inactive)
CC(C)CNC(=O)[C@@H]1c2ccccc2C(=O)N(Cc2ccccc2)[C@H]1c1ccc(CO)cc1	-0.603 (inactive)	-0.106	1.49 (inactive)	0.294 (inactive)	2.44 (inactive)	0.769 (inactive)	-0.316	-0.638 (inactive)	-1.24 (inactive)	-3.17	-0.412	0.175	-0.345	0.0234	0.65	0.508	-0.526 (inactive)	0.146	-0.139	0.678 (inactive)
[N-]=[N+]=NCc1ccccc1C[C@]1(C(=O)O)COC(c2ccc(OCCCO)cc2)=N1	0.0626 (inactive)	0.118	5.11 (inactive)	0.179 (inactive)	1.56 (inactive)	-0.315 (inactive)	0.49	0.0988 (inactive)	1.27 (inactive)	0.641	0.608	-0.379	0.383	-0.175	0.345	-0.578	-0.634 (inactive)	-0.285	-0.261	0.0946 (inactive)
